The sample as a whole holds a higher share of hits than the screen did.
Dicer processing – human Dicer pre-microRNA cleavage inhibition | Q9UPY3 | cat-ELCCA pre-miR-21 Dicer processing, chemiluminescence; active compounds read high | z-score at 25 µM | 6% of 47,000 active | AID 1347074; in the data active means z-score above about 3, passing the limit was not always enough;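 further: higher signal means more uncleaved substrate so more Dicer inhibition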
Target sequence (Q9UPY3 whole entry, looked up): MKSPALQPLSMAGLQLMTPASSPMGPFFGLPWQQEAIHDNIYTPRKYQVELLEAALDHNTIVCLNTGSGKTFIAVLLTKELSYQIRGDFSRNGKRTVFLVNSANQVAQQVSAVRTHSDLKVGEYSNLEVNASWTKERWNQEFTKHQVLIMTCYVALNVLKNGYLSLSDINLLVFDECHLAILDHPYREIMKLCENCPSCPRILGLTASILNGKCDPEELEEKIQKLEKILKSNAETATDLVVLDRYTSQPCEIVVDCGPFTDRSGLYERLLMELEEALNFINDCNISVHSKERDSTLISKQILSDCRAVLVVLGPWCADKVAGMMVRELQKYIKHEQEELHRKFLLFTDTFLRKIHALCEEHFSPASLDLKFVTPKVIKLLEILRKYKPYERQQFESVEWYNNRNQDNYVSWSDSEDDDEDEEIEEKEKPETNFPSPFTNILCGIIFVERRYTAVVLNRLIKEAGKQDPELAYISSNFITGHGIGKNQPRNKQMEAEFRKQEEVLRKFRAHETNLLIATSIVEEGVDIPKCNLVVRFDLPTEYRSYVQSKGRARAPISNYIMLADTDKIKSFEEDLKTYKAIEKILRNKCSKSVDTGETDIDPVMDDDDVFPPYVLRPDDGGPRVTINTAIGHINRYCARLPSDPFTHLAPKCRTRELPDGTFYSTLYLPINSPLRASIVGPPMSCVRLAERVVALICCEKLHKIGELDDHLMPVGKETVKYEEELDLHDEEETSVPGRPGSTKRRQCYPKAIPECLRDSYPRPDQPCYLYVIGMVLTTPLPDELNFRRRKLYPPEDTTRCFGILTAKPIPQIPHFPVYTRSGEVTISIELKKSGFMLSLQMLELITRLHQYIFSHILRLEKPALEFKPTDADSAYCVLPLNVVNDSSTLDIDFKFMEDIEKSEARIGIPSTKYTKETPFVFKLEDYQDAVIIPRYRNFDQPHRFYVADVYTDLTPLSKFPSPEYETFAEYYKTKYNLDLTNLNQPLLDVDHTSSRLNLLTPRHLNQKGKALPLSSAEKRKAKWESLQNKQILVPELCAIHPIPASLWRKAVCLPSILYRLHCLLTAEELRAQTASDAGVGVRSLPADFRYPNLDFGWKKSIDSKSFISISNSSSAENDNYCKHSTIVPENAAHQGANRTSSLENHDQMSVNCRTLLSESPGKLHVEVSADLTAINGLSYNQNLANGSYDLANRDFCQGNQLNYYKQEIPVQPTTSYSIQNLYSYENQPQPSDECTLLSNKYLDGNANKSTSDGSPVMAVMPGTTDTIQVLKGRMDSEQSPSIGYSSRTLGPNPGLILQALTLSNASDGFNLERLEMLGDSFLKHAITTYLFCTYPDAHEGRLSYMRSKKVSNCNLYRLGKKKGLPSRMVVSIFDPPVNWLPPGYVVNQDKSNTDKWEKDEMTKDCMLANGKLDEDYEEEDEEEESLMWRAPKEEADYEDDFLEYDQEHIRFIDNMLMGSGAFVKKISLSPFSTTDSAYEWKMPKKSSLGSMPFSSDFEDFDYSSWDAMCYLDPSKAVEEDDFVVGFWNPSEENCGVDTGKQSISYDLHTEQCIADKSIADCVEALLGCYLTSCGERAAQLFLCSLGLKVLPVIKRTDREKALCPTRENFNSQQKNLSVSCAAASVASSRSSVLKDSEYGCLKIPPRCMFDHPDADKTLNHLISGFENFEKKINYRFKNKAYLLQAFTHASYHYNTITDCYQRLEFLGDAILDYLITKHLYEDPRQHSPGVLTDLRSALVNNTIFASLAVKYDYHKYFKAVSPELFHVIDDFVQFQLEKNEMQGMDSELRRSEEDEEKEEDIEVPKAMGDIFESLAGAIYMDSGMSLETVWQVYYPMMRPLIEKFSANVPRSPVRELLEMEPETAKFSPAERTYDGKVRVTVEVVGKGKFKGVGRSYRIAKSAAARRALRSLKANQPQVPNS
Of the large screens only hits and unclear results are named; the others gave an inactive call.

CCOC(=O)Cn1cc(Br)c(=O)[nH]c1=O	none
CC(C)CC(NC(=O)c1ccco1)C(=O)O (centres undefined)	Dicer processing 5.2
Cc1ccc(C2=NN3C(C2)c2ccccc2OC3c2ccncc2)cc1 (centres undefined)	Dicer processing 6.9
Cc1ccc(S(N)(=O)=O)c(I)c1	none
CC1=C(C(=O)OC(C)C)C(c2ccc(Cl)cc2)C2=C(CC(c3ccccc3)CC2=O)N1 (centres undefined)	none
CC1(C)CC(=O)C=C(Nc2ccc(F)cc2)C1	none
CC1=C(C(=O)OCC2CCCO2)C(c2coc3ccc(Cl)cc3c2=O)C2=C(CCCC2=O)N1 (centres undefined)	none
N=c1scc(-c2ccc(Cl)cc2)n1-c1cccc(C(F)(F)F)c1	none
O=c1cc(-c2ccc(O)c(O)c2)oc2cc(O)cc(O)c12	Dicer processing 12
O=c1c2cnn(-c3ccccc3)c2nnn1/N=C/c1ccc([N+](=O)[O-])cc1	Dicer processing 3.3
COC(=O)c1cccc(COC(=O)CCc2nc3ccccc3[nH]c2=O)c1	none
C#CC1(NC(=O)c2cc(Cl)cc(Cl)c2)CCCCC1	none
CCCN(CCC)S(=O)(=O)c1cccc(-c2cn3cccc(C)c3n2)c1	none
Cc1ccc(C(=O)Oc2cccc(C3C4=C(Nc5c3c(=O)[nH]c(=O)n5C)c3ccccc3C4=O)c2)cc1 (centres undefined)	none
CCCNC(=O)NNC(=O)C(C)n1nnc(N2CCOCC2)n1 (centres undefined)	none
O=C(COc1ccccc1Br)Nc1ccc2c(c1)OCO2	none
CCOC(CN(C(=O)c1ccc(C(F)(F)F)cc1)c1ccc(F)cc1)OCC	none
CCNc1[nH]c(=S)nc2sc3c(c12)CCC(C)C3 (centres undefined)	none
O=C1N/C(=N/N=C\c2[nH]ncc2Br)SC1c1ccccc1 (centres undefined)	Dicer processing 3.4
COc1ccccc1Nc1nc(-c2c(-c3ccc(Cl)cc3Cl)noc2C)cs1	none
O=C(c1ccc([N+](=O)[O-])o1)N1CCN(c2cccc(Cl)c2)CC1	none
Cc1ccc2oc(-c3ccc(C(C)C)cc3)c(O)c(=O)c2c1	none
COC(=O)C1=C(OS(=O)(=O)c2ccc(C)cc2)CSC1	none
O=C(c1nn2c(c1Cl)NC(c1ccc(Br)cc1)CC2C(F)(F)F)N1CCOCC1 (centres undefined)	Dicer processing 3.7
Clc1cc(Cl)c(Nc2nc3c(s2)Cc2ccccc2-3)cc1Cl	none
O=C1CC(c2ccccc2)CC(=O)N1c1ccc(Oc2ccc(Cl)cc2)cc1	none
Cc1onc(-c2ccccc2Cl)c1NC(=O)NCCc1ccncc1	none
Cc1ccc(F)cc1N1CC(C(=O)O)CC1=O (centres undefined)	none
CCOC(=O)c1cc(C)n(Cc2c(Cl)cccc2Cl)n1	none
Cc1c(S(=O)(=O)Nc2ccc(C#N)cc2)sc2ccc(Cl)cc12	none
O=C(c1nn2c(C(F)(F)F)cc(-c3ccccc3)nc2c1Br)N1CCOCC1	none
COc1ccc(OC2C(=O)N(Cc3ccc4c(c3)OCO4)C2c2ccc(F)cc2)cc1 (centres undefined)	none
Cn1nc(-c2ccc(Br)s2)c(Br)c1C(F)(F)F	Dicer processing 45
S=C1NCN(Cc2cccs2)CN1	none
CC(C)N1CSC(=S)N(C(C)C)C1	none
O=c1c2ccccc2nc2sc3ccc(Cl)cc3n12	none
CCOC(=O)N1CCC(NC(=O)Nc2ccc3c(c2)CCO3)CC1	Dicer processing 5
CC(=O)OC(C(=O)O)C(OC(C)=O)C(=O)Nc1ccc(Cl)cc1 (centres undefined)	Dicer processing 3.1
Cc1nc(-c2cccs2)sc1C(=O)NNC(=O)Nc1ccccc1	none
CCn1c(NCc2c(O)ccc3ccccc23)nc2ccccc21	none
CNC(=O)NC(=O)Cn1nc2n(c1=O)-c1ccccc1SC2	none
O=c1c(O)c(-c2ccc(O)c(O)c2)oc2cc(O)cc(O)c12	none
CC1=C(C(=O)OC2CCCCC2)C(c2coc3ccc(C)cc3c2=O)C2=C(CC(C)(C)CC2=O)N1 (centres undefined)	none
Cc1cc(S(=O)(=O)/N=C/N(C)C)c(C)cc1Cl	none
CCOc1ccccc1Nc1cc(C)nc2ccc(OC)cc12	none
CCOC(NC(=O)Nc1ccccc1C(F)(F)F)(C(F)(F)F)C(F)(F)F	none
COc1ccc(-c2c(C)nn3c(N)c(-c4ccc(Cl)cc4)cnc23)cc1OC	none
O=C1CC(c2ccccc2)CC(=O)N1c1ccccc1	none
O=C(Cn1c(=O)sc2ccccc21)Nc1nc(-c2ccc(Br)cc2)cs1	none
COc1ccc(CCNC(=O)C(Sc2ccccc2N)c2ccccc2)cc1OC (centres undefined)	none
CS(=O)(=NS(=O)(=O)c1cc(Cl)ccc1Cl)c1ccc(Cl)cc1 (centres undefined)	Dicer processing 4.1
N#Cc1ccc(CN2C(=O)CSC2=S)cc1	none
NC(=O)C1CCN(C(=O)CN2C(=O)c3cccc4cccc2c34)CC1	none
CCOC(=O)C1=C(C(=O)OCC)SC(=C2C(=S)C(C)(C)Nc3ccc(C)cc32)S1	none
Fc1cccc(CN2CCN(Cc3ccco3)CC2)c1	Dicer processing 3.5
O=C1CC(c2ccccc2)Sc2nc(-c3ccc(F)cc3)nn21 (centres undefined)	none
CCOc1ccc2nc(NC3=NCN(Cc4ccccc4)CN3)nc(C)c2c1	none
CC1c2ccsc2CCN1S(=O)(=O)c1cc(C(F)(F)F)cc(C(F)(F)F)c1 (centres undefined)	none
CCOC(=O)c1ccc(-n2c(C)c3c(OC)cccc(=O)c3c2C)cc1	Dicer processing 3.8
COC(=O)c1sc(N2C(=O)C(=O)/C(=C(/O)c3ccc(Cl)cc3)C2c2ccc(OC)cc2)nc1C (centres undefined)	none
O=C(Oc1ccc(OC(=O)c2ccncc2)cc1)c1ccncc1	none
CCOC(=O)CSc1nc(-c2ccccc2OC)nc(C)c1C(C)=O	none
COc1ccc(OC(=O)N2CCOCC2)cc1	Dicer processing 5
CCOC(=O)C1=C(c2ccccc2)Nc2ncnn2C1c1cccc(Br)c1 (centres undefined)	Dicer processing 3.25
CC(C)CCCC(C)C1CCC2C3CC(O)[C@@]4(O)CC(O)CCC4(C)C3CCC12C (some centres undefined)	none
CC1=C(C(=O)OCC2CCCO2)C(c2cccc(C)c2)C2=C(CC(C)(C)CC2=O)N1 (centres undefined)	none
O=C(NCc1ccc2c(c1)CCO2)c1csc2ccccc12	none
Clc1ccc(-c2nc3ccccc3s2)cc1	none
N#CC(c1cccc(C(F)(F)F)c1)c1cccc(C(F)(F)F)c1	none
C=CCSc1nnnn1-c1ccc(OC(=O)C=C(C)C)cc1	none
CCN1C(=O)C(O)(CC(=O)c2cccnc2)c2ccccc21 (centres undefined)	none
Cn1cnnc1SCC(=O)N1c2ccccc2CCc2ccccc21	none
O=C(Nc1cccc2cccnc12)c1sc2ccccc2c1Cl	none
O=C(Nc1ccc(Cl)cc1)Nc1nc(-c2cc(Cl)c(Cl)s2)cs1	none
O=C(CSc1nc2ccccc2o1)NC(=O)CSc1nc2ccccc2o1	none
O=C(Nc1cnc2ccccc2c1)c1ccncc1	Dicer processing 3.15
C[C@]12CC=CCC1CCC1C2CC[C@](C)(C(=O)O)C1/C=C1/Nc2ccccc2C1=O (some centres undefined)	Dicer processing 3.9
CC(C)(C)c1cc(Cl)c(OS(=O)(=O)c2cc(Cl)cc(Cl)c2)c(Br)c1	none
CC1CN(Cc2c(O)ccc3c2oc(=O)c2ccccc23)CC(C)O1 (centres undefined)	Dicer processing 3.1
Cc1cc(C)c(C#N)c(Nc2ccc(Br)cc2)n1	none
CN(C)c1ccc(-c2nnc3n2N=C(c2ccc(Br)cc2)CS3)cc1	none
N#CCC(=O)NNC(=S)Nc1cc(C(F)(F)F)cc(C(F)(F)F)c1	none
CCc1nn2c(=O)c(NC(=O)c3ccc(Cl)cc3)cnc2s1	none
